# HP1b chromo inh – blocks HP1-beta chromodomain binding to methylated histone tails; AlphaScreen HP1-beta / biotin-H3K9me3 peptide binding; Potency, µM (series often up to 114 µM), actives largely listed as inhibitors; hit rate 0.56% among 390,000; note: nearly all actives have a fitted effect of over 70% in size
# Target sequence (P83916 whole entry, looked up): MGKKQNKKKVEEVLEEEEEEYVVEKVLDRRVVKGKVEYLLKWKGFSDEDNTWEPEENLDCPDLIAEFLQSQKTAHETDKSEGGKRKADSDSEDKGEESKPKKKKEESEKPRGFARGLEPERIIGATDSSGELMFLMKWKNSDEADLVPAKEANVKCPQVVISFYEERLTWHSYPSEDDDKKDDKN
#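 AlphaScreen: HP1-beta (50 nM) preformed 30 min with biotin-H3(1-18)K9me3 peptide (50 nM) in PBS pH 7.4, 0.01% Tween-20. Compound added for 30 min at RT, then streptavidin donor/nickel chelate acceptor beads (10 ug/mL) for 30 min.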
# BAZ2B inh – inhibitors of human BAZ2B bromodomain; Q9UIF8; AlphaScreen BAZ2B-H3K14Ac peptide displacement; Potency, µM (top dose mostly 114 µM), actives largely listed as inhibitors; hit rate 4.4% among 360,000; AID 504333; note: nearly all actives have a fitted effect of over 60% in size
#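 In this displacement format the biotinylated H3(5-23) peptide acetylated at Lys14 serves as ligand at 50 nM, with BAZ2B at 50 nM in PBS pH 7.4 containing 0.01% Tween-20. Donor and acceptor beads are 10 ug/mL final.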
# PLK1 PBD block – blocks phosphopeptide binding to human PLK1 polo-box domain; P53350; Plk1 PBD binding of FITC phosphopeptide, fluorescence polarization; Potency, µM, hits mostly inhibitors; hit rate 2.8% among 360,000; AID 720504; note: series mostly up to about 57 µM; nearly all actives have a fitted effect of over 65% in size
# 12-LOX inh – inhibitors of human 12S-lipoxygenase ALOX12; P18054; purified 12hLO, xylenol orange hydroperoxide absorbance; Potency, µM (series often up to 108 µM), hits mostly inhibitors; hit rate 1.1% among 580,000
#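 Purified human 12hLO (150 nM final) in 25 mM Hepes, 0.01% Triton X-100, pH 7.0 was preincubated 15 min at room temperature with compound. Then 40 uM arachidonic acid was added, 30 min. Hydroperoxide was read by Fe-XO absorbance ratio 573/405 nm.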
# JMJD2A Tudor inh – blocks the human JMJD2A Tudor domain; O75164; AlphaScreen JMJD2A-Tudor / H3K4me3 peptide binding; Potency, µM (titrated, usually from 114 µM), hits mostly inhibitors; hit rate 4.4% among 390,000; note: nearly all actives have a fitted effect of over 50% in size
# G9a block – inhibitors of human histone lysine methyltransferase G9a; hit rate 8.8% among 350,000; Q96KQ7; G9a H3K9 monomethylation, AlphaScreen, 2 h; Potency, µM (doses to about 102 µM), hits mostly inhibitors; note: nearly all actives have a fitted effect of over 75% in size
# Target sequence (Q96KQ7 913-1193 limits assumed): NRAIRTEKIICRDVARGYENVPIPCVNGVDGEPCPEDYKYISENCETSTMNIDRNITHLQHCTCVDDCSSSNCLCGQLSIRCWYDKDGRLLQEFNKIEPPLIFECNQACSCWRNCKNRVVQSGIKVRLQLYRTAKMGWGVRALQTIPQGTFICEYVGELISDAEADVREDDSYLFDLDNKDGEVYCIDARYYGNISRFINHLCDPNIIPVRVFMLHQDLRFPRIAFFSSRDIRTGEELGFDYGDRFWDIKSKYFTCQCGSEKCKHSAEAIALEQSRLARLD
#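 G9a (20 nM) was preincubated 15 min with compound, then reacted 2 h at room temperature with 500 nM biotin-H3K9 peptide and 20 µM SAM. Monomethyl-H3K9 detected by AlphaScreen using anti-H3K9me1 antibody.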
# Hits are given with their value; 0 = inactive; ? = inconclusive; - = no result given; [ ] = remark or other dose. Compounds with a hit are over-represented: about 9% of the library has one in this group of screens. Calls come from the whole dose curve; as a rule, active = well fitted curve in the direction sought with a large enough effect; inconclusive = small, poorly fitted or top-dose-only effect, or another doubt; inactive = no such curve, though single readings can be large; an effect the other way counts as inactive or inconclusive.
SMILES,HP1b chromo inh,BAZ2B inh,PLK1 PBD block,12-LOX inh,JMJD2A Tudor inh,G9a block
CC(=O)N1CCN(c2ccccc2NC(=O)c2ccc(-c3cccc([N+](=O)[O-])c3)o2)CC1,0,0,0,0,0,?
CC(=O)Nc1ccc(C(=O)OCC(=O)Nc2ccc(N3CCOCC3)cc2)cc1,0,0,0,0,0,?
COC(=O)c1cc(C(=O)Nc2nnc(CC(C)(C)C)s2)cc([N+](=O)[O-])c1,?,0,19µM,0,0,45µM
CCOC(=O)[C@@H]1[C@H]2COc3ccc(Br)cc3[C@H]2N2C(=O)N(c3ccc(F)cc3)C(=O)[C@@]12C,0,0,0,-,0,?
S=c1[nH]nc(-c2ccccn2)n1/N=C/c1ccc(-c2ccccc2Cl)o1,?,25µM,?,?,28µM,1.1µM
Cc1ccc2nc(Cl)c(C3CC(c4cccs4)=NN3C(=O)CCCC(=O)O)cc2c1 (configuration not stated),0,0,0,?,?,0
COC(=O)c1ccc(-n2c(C)cc(/C=N/n3cnnc3)c2C)cc1,0,?,?,0,0[11.4 µM],56µM
CN(Cc1ccc(F)cc1)C(=O)c1sccc1-c1ccccc1,0,?,0,0,0,40µM
Cc1ccc(S(=O)(=O)NCC(c2ccco2)N2CCc3ccccc32)cc1 (configuration not stated),0,?,0,0,?,40µM
N#Cc1c(NC(=O)C2CC(c3ccccc3Cl)=NO2)sc2c1CCC2 (configuration not stated),0,0,?,?,0,?
Cc1ccccc1Nc1nc(N)nc(COC(=O)c2cccc(S(=O)(=O)N(C)c3ccccc3)c2)n1,0,0,0,0,?,0
CC(=O)Nc1ccc(NC(=O)c2nccnc2C(=O)O)cn1,0,50.1µM,0,?,0,0
C[N+]1(CC2COC3(CCCCC3)O2)CCCC1 (configuration not stated),0,0,0,?,?,14.1µM
CCOC(=O)c1c(NC(=O)COC(=O)c2cc(OC)c(OC)cc2[N+](=O)[O-])sc(C)c1CC,0,0,0,0,0,0
CC(=O)Nc1ccc(NC(=O)CSc2ccc(-c3cccs3)nn2)cc1,0,0,0,0,0,0
O=[N+]([O-])c1ccc(S(=O)(=O)N2CCn3cccc3C2c2ccc(Br)cc2)cc1 (configuration not stated),0,?,-,?,?,7.94µM
CC(C)CC(=O)Nc1nnc2n1CCS2,0,0,-,0,0,?
COc1ccc(-n2cc(CNCCc3cnc[nH]3)c(-c3cccc(F)c3)n2)cc1,0,50µM,0,0,?,0
Cn1nc(-c2nncn2CC2CC2)c2c1CCN(C(=O)c1cn[nH]c1-c1ccccc1)C2,-,-,-,0,-,-
O=C(C[n+]1ccccc1)N/N=C/c1cc(Br)ccc1O,0,10µM,0,0,22µM,0
COc1cc(O)c(C(CCN2CCN(c3ccccc3)CC2)c2ccc(N(C)C)cc2)c(OC)c1 (configuration not stated),20µM,7.9µM,0,?,10µM,?
O=c1c(CO)cc(CO)cc(CO)c1O,0,10µM,0,0,22.4µM,-
CCc1ccc(CN2CCN(S(=O)(=O)Cc3ccccc3)CC2)cc1,0,18µM,0,0,0.79µM,?
CN1CCN(c2nc3ccccc3nc2C(C#N)S(=O)(=O)c2ccccc2)CC1 (configuration not stated),0,0,0,0,0,-
CCOC(=O)c1ccc(NC(=O)c2c(NCc3sccc3C)sc3c2CCC(C)C3)cc1 (configuration not stated),0,0,-,?,0,?
SMILES,HP1b chromo inh,BAZ2B inh,PLK1 PBD block,12-LOX inh,JMJD2A Tudor inh,G9a block
Cc1cc(C)n(-c2nc3c(c(=O)[nH]c(=O)n3C)n2Cc2cccc(Br)c2)n1,0,0,0,0,0,0
COc1ccc(Cc2nnc(NS(=O)(=O)c3ccc(Cl)cc3)s2)cc1OC,0,?,29.9µM,?,0,31.6µM
COc1cc(OC)c(-c2sc(Nc3ccccc3)n[n+]2-c2ccc(F)cc2)cc1OC,0,0,0,0,0,0
COc1cc(CCC(=O)OCC(=O)Nc2cccc(S(=O)(=O)N(C)C)c2)cc(OC)c1OC,0,0,0,0,0,0
Cc1ccc(S(=O)(=O)N2CCN(CC(O)COc3ccccc3)CC2)cc1 (configuration not stated),0,0,0,0,0,0
CCOc1ccc(C(=O)NC(=S)Nc2ccc(NC(=O)CC)cc2)cc1[N+](=O)[O-],0,0,0,?,0,0
CCN1C(=O)/C(=C/N2CC(C)CC(C)C2)SC1=S (configuration not stated),0,0,0,0,0,0
CCc1nn2c(=O)cc(COc3ccc(NC(=O)c4ccco4)cc3)nc2s1,0,0,27µM,0,?,0
CCOc1cc(CNCC(O)c2ccccc2)cc(Cl)c1OC (configuration not stated),0,0,0,0,0,-
CCOC(=O)C1=C(COC(=O)CCOc2ccccc2)NC(=O)NC1C (configuration not stated),0,0,0,0,100µM,0[12.7 µM]
O=C1CC(N2CCC(Cc3ccccc3)CC2)C(=O)N1CCc1ccccc1 (configuration not stated),0,0,0,0,0,50µM
CSc1ccc(-c2cc3c(c4c2ccn4C)C2CCC3C2)cc1 (configuration not stated),-,-,0,?,-,-
O=C(Nc1ccc(S(=O)(=O)N2CCOCC2)cc1)c1ccc(=O)[nH]c1,0,0,0,0,0,0
Cc1ccc(S(=O)(=O)N2CCCCC2C(=O)N2CCN(Cc3ccccc3)CC2)cc1 (configuration not stated),0,?,0,0,0,11µM
Cc1ccccc1NC(=O)CN1C(=O)S/C(=C\c2cccn2-c2cccc(C(=O)O)c2)C1=O,?,56.2µM,?,0,79.4µM,?
COc1ccc(NC2CCN(C3CC(=O)N(c4ccc(F)c(Cl)c4)C3=O)CC2)cc1 (configuration not stated),?,44.7µM,0,0,?,?
COc1ccc(NC(=O)c2ccc(COc3ccccc3OC)o2)cc1OC,0,0,30µM,0,0,0
O=[N+]([O-])c1ccccc1C=CC=NN=Cc1ccccc1O,0,-,0,0,0,-
CCCOc1ccc(C(=O)NC(=S)Nc2nc(C)c(C(=O)N(C)C)s2)cc1,0,0,0,?,0,11µM
CCOc1ccc(-c2cc(OC(=O)c3ccc(F)cc3)c3c(C)oc(C)c3c(=O)c2)cc1,0,?,-,0,?,?
Cc1cc(C=C2C(=O)CCCC2=O)c(C)n1-c1ccccc1,0,50µM,?,?,?,50µM
C=CCOc1ccccc1OC[C@H](O)CNC(C)C,-,-,-,-,-,0[21.5 µM]
CSc1ccc(-c2sc(Nc3cccc4ccccc34)n[n+]2-c2ccccc2)cc1,0,18µM,?,?,79µM,-
O=[N+]([O-])c1ccc(N2CCN(Cc3ccccc3)CC2)s1,0,?,0,0,0,0[2.33 µM]
CC(C)OC(=O)c1c2c(n3ccccc13)C(=O)c1ccccc1C2=O,?,31.6µM,0,0,?,?
SMILES,HP1b chromo inh,BAZ2B inh,PLK1 PBD block,12-LOX inh,JMJD2A Tudor inh,G9a block
CCn1ccc2ccc(CN3CCCC(O)(CN4CCCC4)C3)cc21 (configuration not stated),-,-,-,0,-,-
O=C(Cn1cc(COc2ccc(Br)cc2[N+](=O)[O-])nn1)c1ccc(O)cc1,0,-,27µM,0,50µM,-
O=c1c2cn[nH]c2[nH]c(=S)n1-c1cccc(Cl)c1,0,0,0,0,0,31.6µM
COC(=O)c1ccc(CSc2nc3c(cnn3-c3ccc(C)c(C)c3)c(=O)[nH]2)o1,0,0,27µM,0,50µM,0
Cn1c(=O)c2cn3c(c2n(C)c1=O)C(c1ccccc1)CC(c1ccccc1)=N3 (configuration not stated),0,?,?,?,?,8.91µM
COc1ccc(OCCN(C)Cc2c(O)ccc3ccccc23)cc1,0,0,8.4µM,?,?,7.1µM
O=C(O)C(c1c[nH]c2cc(F)ccc12)N1CCc2ccccc2C1 (configuration not stated),-,-,-,0,-,-

# From PubChem BioAssay
